Legend:
Test in all cases: DAPPL (digital affinity profiling via proximity ligation, sequencing); 10 mM Tris-HCl pH 7.5, 50 mM NaCl, 1 mM DTT, 4% glycerol, room temperature, 30 min; GST-TFs on glutathione beads, 16-mer random dsDNA library, 0.1% formaldehyde crosslink after washing; high values mean tight binding
Conditions in all cases: protein: recombinant; tags: N-terminal GST; dsDNA, one strand shown
ERF = target: T1, ERF (Homo sapiens, UniProt P50548 1-548)
T1 sequence: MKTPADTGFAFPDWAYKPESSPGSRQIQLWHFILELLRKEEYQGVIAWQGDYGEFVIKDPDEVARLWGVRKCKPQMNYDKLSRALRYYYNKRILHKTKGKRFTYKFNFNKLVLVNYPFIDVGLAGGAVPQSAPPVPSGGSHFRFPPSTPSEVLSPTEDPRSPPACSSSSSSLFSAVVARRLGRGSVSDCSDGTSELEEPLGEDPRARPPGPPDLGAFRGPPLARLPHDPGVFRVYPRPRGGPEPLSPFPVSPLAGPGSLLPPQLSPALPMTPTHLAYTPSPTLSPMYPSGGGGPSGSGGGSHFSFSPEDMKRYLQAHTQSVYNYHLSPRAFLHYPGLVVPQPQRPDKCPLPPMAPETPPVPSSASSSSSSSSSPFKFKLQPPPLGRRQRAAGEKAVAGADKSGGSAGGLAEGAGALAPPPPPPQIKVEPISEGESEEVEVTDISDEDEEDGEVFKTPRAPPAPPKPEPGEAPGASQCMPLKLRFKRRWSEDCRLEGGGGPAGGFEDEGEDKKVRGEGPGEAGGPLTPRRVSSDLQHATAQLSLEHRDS
Outline: (§1)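 After expression in yeast as GST fusions, human transcription factors were bound to glutathione beads, DNA-barcoded and mixed with a tag-only sample. The pools were incubated with 200 nmole of a 16-mer random double-stranded DNA library in Tris/NaCl/DTT/glycerol buffer (30 min, room temperature), washed and crosslinked with 0.1% formaldehyde. Proximity ligation with BsaI/T4 ligase ran for 1 h at 37 °C, before PCR amplification and sequencing on an Illumina NextSeq500. Binding signal is a hexamer's read frequency for a factor divided by its frequency for the tag-only sample.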

ETV3L = target: T2, ETV3L (Homo sapiens, UniProt Q6ZN32 1-361)
T2 sequence: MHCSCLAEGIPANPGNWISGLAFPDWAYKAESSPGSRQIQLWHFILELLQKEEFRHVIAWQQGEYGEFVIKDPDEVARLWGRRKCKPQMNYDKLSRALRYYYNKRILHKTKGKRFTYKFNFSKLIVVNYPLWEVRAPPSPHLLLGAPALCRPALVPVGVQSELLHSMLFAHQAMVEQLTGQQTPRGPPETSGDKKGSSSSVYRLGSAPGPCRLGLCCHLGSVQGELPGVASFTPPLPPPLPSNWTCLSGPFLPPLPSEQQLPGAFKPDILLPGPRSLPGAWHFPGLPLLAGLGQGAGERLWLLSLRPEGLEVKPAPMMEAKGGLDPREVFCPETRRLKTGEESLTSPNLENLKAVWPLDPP
Outline: as §1

ETS2 = target: T3, ETS2 (Homo sapiens, UniProt P15036 1-469)
T3 sequence: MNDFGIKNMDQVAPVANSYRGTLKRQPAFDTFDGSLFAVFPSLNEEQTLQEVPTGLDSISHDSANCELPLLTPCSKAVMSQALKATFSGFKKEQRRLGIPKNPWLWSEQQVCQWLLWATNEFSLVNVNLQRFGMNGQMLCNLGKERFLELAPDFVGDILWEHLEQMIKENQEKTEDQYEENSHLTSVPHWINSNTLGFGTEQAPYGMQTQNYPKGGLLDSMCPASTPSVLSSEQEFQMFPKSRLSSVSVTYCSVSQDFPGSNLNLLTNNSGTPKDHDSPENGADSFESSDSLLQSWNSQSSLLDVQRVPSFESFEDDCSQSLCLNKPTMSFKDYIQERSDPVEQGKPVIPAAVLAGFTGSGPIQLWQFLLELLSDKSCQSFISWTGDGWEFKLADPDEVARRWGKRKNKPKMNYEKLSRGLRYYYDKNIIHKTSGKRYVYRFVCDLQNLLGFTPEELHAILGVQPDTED
Outline: as §1

SPDEF = target: T4, SPDEF (Homo sapiens, UniProt O95238 1-335)
T4 sequence: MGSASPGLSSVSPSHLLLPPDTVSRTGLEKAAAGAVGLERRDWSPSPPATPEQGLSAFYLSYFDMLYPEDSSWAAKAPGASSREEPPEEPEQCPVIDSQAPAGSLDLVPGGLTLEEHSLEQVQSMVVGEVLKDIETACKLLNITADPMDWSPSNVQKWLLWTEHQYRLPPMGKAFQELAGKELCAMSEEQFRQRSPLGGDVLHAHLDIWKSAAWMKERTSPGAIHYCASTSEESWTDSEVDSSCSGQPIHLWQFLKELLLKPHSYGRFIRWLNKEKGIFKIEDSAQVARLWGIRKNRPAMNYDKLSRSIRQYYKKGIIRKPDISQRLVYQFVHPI
Outline: as §1

ETV7 = target: T5, ETV7 (Homo sapiens, UniProt Q9Y603 1-341)
T5 sequence: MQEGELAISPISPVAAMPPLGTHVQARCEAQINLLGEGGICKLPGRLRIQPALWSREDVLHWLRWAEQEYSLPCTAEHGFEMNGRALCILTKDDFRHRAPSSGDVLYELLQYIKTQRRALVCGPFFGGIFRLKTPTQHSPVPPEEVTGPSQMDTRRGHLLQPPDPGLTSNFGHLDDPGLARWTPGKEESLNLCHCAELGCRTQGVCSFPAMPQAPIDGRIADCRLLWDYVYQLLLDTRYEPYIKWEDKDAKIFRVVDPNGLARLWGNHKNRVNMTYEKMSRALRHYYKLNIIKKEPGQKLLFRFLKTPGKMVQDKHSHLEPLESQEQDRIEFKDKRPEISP
Outline: as §1

ETV3 = target: T6, ETV3 (Homo sapiens, UniProt P41162-2 1-143)
T6 sequence: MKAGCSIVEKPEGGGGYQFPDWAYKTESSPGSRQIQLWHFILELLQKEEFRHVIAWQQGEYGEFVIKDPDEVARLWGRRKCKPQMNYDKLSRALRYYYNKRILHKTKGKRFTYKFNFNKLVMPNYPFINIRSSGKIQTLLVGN
Outline: as §1

ETV6 = ETV6 (Homo sapiens, UniProt P41212 1-452)
Chain of ETV6 (P41212 whole entry): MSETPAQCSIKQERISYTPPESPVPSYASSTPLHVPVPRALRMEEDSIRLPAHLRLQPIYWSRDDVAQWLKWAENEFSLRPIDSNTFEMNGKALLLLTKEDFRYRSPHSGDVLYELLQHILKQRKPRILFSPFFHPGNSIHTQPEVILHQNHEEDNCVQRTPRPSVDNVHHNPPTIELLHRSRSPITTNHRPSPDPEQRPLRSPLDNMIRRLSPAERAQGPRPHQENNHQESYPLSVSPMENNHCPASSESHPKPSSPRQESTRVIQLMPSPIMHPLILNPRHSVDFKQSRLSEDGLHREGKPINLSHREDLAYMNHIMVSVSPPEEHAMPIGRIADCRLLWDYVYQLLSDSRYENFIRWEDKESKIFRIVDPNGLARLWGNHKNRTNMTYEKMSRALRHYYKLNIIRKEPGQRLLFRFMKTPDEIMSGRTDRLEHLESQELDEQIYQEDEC
Outline: as §1

Row | Sequence | binding signal (ERF) | binding signal (ETV3L) | binding signal (ETS2) | binding signal (SPDEF) | binding signal (ETV7) | binding signal (ETV3) | binding signal (ETV6)
1 | CAACCA | 1.14 fold enrichment (6-mer frequency, TF over GST control) | 1.05 fold enrichment (6-mer frequency, TF over GST control) | 1.1 fold enrichment (6-mer frequency, TF over GST control) | 1.09 fold enrichment (6-mer frequency, TF over GST control) | 1.04 fold enrichment (6-mer frequency, TF over GST control) | 1.1 fold enrichment (6-mer frequency, TF over GST control) | 1.03 fold enrichment (6-mer frequency, TF over GST control)
2 | TGACTA | 1.14 fold enrichment (6-mer frequency, TF over GST control) | 1.08 fold enrichment (6-mer frequency, TF over GST control) | 1.04 fold enrichment (6-mer frequency, TF over GST control) | 1.08 fold enrichment (6-mer frequency, TF over GST control) | 1.07 fold enrichment (6-mer frequency, TF over GST control) | 1.05 fold enrichment (6-mer frequency, TF over GST control) | 1.15 fold enrichment (6-mer frequency, TF over GST control)
3 | TTAGAA | 1.1 fold enrichment (6-mer frequency, TF over GST control) | 1.07 fold enrichment (6-mer frequency, TF over GST control) | 1.08 fold enrichment (6-mer frequency, TF over GST control) | 1 fold enrichment (6-mer frequency, TF over GST control) | 1.08 fold enrichment (6-mer frequency, TF over GST control) | 1.06 fold enrichment (6-mer frequency, TF over GST control) | 1.15 fold enrichment (6-mer frequency, TF over GST control)
4 | AGCTCA | 1.08 fold enrichment (6-mer frequency, TF over GST control) | 1.08 fold enrichment (6-mer frequency, TF over GST control) | 1.13 fold enrichment (6-mer frequency, TF over GST control) | 1.08 fold enrichment (6-mer frequency, TF over GST control) | 1.03 fold enrichment (6-mer frequency, TF over GST control) | 1.15 fold enrichment (6-mer frequency, TF over GST control) | 1.1 fold enrichment (6-mer frequency, TF over GST control)
5 | GGTGTT | 1.14 fold enrichment (6-mer frequency, TF over GST control) | 1.07 fold enrichment (6-mer frequency, TF over GST control) | 1.08 fold enrichment (6-mer frequency, TF over GST control) | 1.1 fold enrichment (6-mer frequency, TF over GST control) | 1.01 fold enrichment (6-mer frequency, TF over GST control) | 1.05 fold enrichment (6-mer frequency, TF over GST control) | 1.1 fold enrichment (6-mer frequency, TF over GST control)
6 | CGATCG | 1.04 fold enrichment (6-mer frequency, TF over GST control) | 1.03 fold enrichment (6-mer frequency, TF over GST control) | 1.04 fold enrichment (6-mer frequency, TF over GST control) | 1.1 fold enrichment (6-mer frequency, TF over GST control) | 1 fold enrichment (6-mer frequency, TF over GST control) | 1.09 fold enrichment (6-mer frequency, TF over GST control) | 1.03 fold enrichment (6-mer frequency, TF over GST control)
7 | ACACCT | 1.14 fold enrichment (6-mer frequency, TF over GST control) | 1.15 fold enrichment (6-mer frequency, TF over GST control) | 1.05 fold enrichment (6-mer frequency, TF over GST control) | 1.05 fold enrichment (6-mer frequency, TF over GST control) | 1.11 fold enrichment (6-mer frequency, TF over GST control) | 1.08 fold enrichment (6-mer frequency, TF over GST control) | 1.06 fold enrichment (6-mer frequency, TF over GST control)
8 | TTGGGC | 1.12 fold enrichment (6-mer frequency, TF over GST control) | 1.22 fold enrichment (6-mer frequency, TF over GST control) | 1.12 fold enrichment (6-mer frequency, TF over GST control) | 1 fold enrichment (6-mer frequency, TF over GST control) | 1.09 fold enrichment (6-mer frequency, TF over GST control) | 1.04 fold enrichment (6-mer frequency, TF over GST control) | 1.11 fold enrichment (6-mer frequency, TF over GST control)
9 | CAATAG | 1.21 fold enrichment (6-mer frequency, TF over GST control) | 1.02 fold enrichment (6-mer frequency, TF over GST control) | 1.08 fold enrichment (6-mer frequency, TF over GST control) | 1.08 fold enrichment (6-mer frequency, TF over GST control) | 1.11 fold enrichment (6-mer frequency, TF over GST control) | 1.09 fold enrichment (6-mer frequency, TF over GST control) | 1.12 fold enrichment (6-mer frequency, TF over GST control)
10 | CGCTTG | 1.06 fold enrichment (6-mer frequency, TF over GST control) | 1.01 fold enrichment (6-mer frequency, TF over GST control) | 1.22 fold enrichment (6-mer frequency, TF over GST control) | 1.09 fold enrichment (6-mer frequency, TF over GST control) | 1.01 fold enrichment (6-mer frequency, TF over GST control) | 1.06 fold enrichment (6-mer frequency, TF over GST control) | 1.11 fold enrichment (6-mer frequency, TF over GST control)
11 | ACAGAT | 1.06 fold enrichment (6-mer frequency, TF over GST control) | 1.01 fold enrichment (6-mer frequency, TF over GST control) | 1.03 fold enrichment (6-mer frequency, TF over GST control) | 1.05 fold enrichment (6-mer frequency, TF over GST control) | 1.12 fold enrichment (6-mer frequency, TF over GST control) | 1.02 fold enrichment (6-mer frequency, TF over GST control) | –
12 | ATTGAA | 1.14 fold enrichment (6-mer frequency, TF over GST control) | 1.1 fold enrichment (6-mer frequency, TF over GST control) | 1.09 fold enrichment (6-mer frequency, TF over GST control) | 1.07 fold enrichment (6-mer frequency, TF over GST control) | 1.14 fold enrichment (6-mer frequency, TF over GST control) | 1.03 fold enrichment (6-mer frequency, TF over GST control) | 1.08 fold enrichment (6-mer frequency, TF over GST control)
13 | TACTGA | 1.17 fold enrichment (6-mer frequency, TF over GST control) | 1.13 fold enrichment (6-mer frequency, TF over GST control) | 1.1 fold enrichment (6-mer frequency, TF over GST control) | 1.14 fold enrichment (6-mer frequency, TF over GST control) | 1.01 fold enrichment (6-mer frequency, TF over GST control) | 1.11 fold enrichment (6-mer frequency, TF over GST control) | –
14 | TCGATA | 1.24 fold enrichment (6-mer frequency, TF over GST control) | 1.13 fold enrichment (6-mer frequency, TF over GST control) | 1.06 fold enrichment (6-mer frequency, TF over GST control) | 1.07 fold enrichment (6-mer frequency, TF over GST control) | 1.07 fold enrichment (6-mer frequency, TF over GST control) | 1.11 fold enrichment (6-mer frequency, TF over GST control) | 1.01 fold enrichment (6-mer frequency, TF over GST control)
15 | TCACAG | 1.02 fold enrichment (6-mer frequency, TF over GST control) | 1.13 fold enrichment (6-mer frequency, TF over GST control) | 1.06 fold enrichment (6-mer frequency, TF over GST control) | 1.05 fold enrichment (6-mer frequency, TF over GST control) | 1.11 fold enrichment (6-mer frequency, TF over GST control) | 1.06 fold enrichment (6-mer frequency, TF over GST control) | 1.11 fold enrichment (6-mer frequency, TF over GST control)
16 | ATGAAG | 1.12 fold enrichment (6-mer frequency, TF over GST control) | 1.05 fold enrichment (6-mer frequency, TF over GST control) | 1.06 fold enrichment (6-mer frequency, TF over GST control) | 1.07 fold enrichment (6-mer frequency, TF over GST control) | 1.09 fold enrichment (6-mer frequency, TF over GST control) | 1.03 fold enrichment (6-mer frequency, TF over GST control) | 1.03 fold enrichment (6-mer frequency, TF over GST control)
